# Compound activity (PubChem BioAssay)
# PLK1 PBD block = PLK1 (human) polo-box domain binding inhibition; Plk1 PBD binding of FITC phosphopeptide, fluorescence polarization; Potency, µM, for the others: max response, negative = inhibition, usual class: inhibitors; 2.8% of 360,000 active; further: potency means the concentration at half of the fitted maximal effect; series mostly up to about 57 µM; on the % scale 0 is the no-effect control and ±100 the full control effect; nearly all actives have a fitted effect of over 65% in size
# BAZ2B inh = inhibitors of human BAZ2B bromodomain; Q9UIF8; Potency, µM (titrated, usually from 114 µM), inactives show at the highest dose activity change, negative = inhibition, actives largely listed as inhibitors; AlphaScreen BAZ2B-H3K14Ac peptide displacement; 4.4% of 360,000 active; further: potency means the concentration at half of the fitted maximal effect; on the % scale 0 is the no-effect control and ±100 the full control effect; nearly all actives have a fitted effect of over 60% in size
#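 AlphaScreen displacement: compounds (up to 110uM) incubated 30 min at room temperature with a preformed 50 nM BAZ2B/50 nM biotinylated H3K14Ac peptide complex in PBS pH 7.4 with Tween-20. Donor and acceptor beads at 10 ug/mL final added, 20 min light-protected before reading.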
# PI5P4Ka inh = PI5P4K alpha (human) kinase inhibition; P48426; PI5P4Kalpha enzyme, ADP-Glo luminescence, 60 min; active compounds read low; max response, %; 1.2% of 330,000 active; active means max response of -50% or lower; inconclusive means between -30% and -50%; inactive means -30% or higher; further: value at the top dose of about 77 µM; on the % scale 0 is the no-effect control and ±100 the full control effect
#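 Quantitative HTS of the MLSMR library against PI5P4Kalpha with substrate. ATP added last at 5 microM final; room temperature, 60 minutes. Remaining ATP depleted, ADP converted and read as luminescence.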
# JMJD2A Tudor = inhibitors of human JMJD2A Tudor domain. O75164. AlphaScreen JMJD2A-Tudor / H3K4me3 peptide binding. Potency, µM (series often up to 114 µM), for inactives: at the top dose activity change, negative = inhibition, usual class: inhibitors. 4.4% of 390,000 active. AID 504339; further: potency means the concentration at half of the fitted maximal effect; on the % scale 0 is the no-effect control and ±100 the full control effect; nearly all actives have a fitted effect of over 50% in size
# Target sequence (O75164 whole entry, looked up, the tested form may be a part): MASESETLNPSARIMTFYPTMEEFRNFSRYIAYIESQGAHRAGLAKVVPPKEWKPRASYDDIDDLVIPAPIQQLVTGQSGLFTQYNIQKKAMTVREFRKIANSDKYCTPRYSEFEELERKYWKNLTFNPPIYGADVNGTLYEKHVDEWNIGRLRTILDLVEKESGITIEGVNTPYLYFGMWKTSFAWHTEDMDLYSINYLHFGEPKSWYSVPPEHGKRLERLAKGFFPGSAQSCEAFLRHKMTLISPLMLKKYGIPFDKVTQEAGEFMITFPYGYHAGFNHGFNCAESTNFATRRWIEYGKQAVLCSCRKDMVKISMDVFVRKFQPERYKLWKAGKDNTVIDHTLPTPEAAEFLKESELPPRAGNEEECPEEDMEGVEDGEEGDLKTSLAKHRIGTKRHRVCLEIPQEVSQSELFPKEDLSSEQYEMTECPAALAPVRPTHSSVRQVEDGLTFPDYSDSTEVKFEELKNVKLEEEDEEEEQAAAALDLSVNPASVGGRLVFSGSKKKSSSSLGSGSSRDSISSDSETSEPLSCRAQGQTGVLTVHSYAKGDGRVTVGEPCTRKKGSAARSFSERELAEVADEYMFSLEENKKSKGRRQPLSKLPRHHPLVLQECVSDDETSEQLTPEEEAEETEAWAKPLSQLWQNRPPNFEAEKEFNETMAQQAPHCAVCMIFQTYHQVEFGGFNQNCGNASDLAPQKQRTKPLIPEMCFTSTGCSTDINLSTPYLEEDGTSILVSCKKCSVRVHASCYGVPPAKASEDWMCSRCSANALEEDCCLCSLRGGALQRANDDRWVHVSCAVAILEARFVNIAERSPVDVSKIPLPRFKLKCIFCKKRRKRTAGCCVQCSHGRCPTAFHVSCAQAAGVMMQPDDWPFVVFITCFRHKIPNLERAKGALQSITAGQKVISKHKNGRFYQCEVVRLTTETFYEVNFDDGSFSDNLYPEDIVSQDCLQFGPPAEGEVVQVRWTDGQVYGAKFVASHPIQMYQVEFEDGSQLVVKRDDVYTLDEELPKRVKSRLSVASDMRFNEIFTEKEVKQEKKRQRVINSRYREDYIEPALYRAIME
# G9a block = G9a (human) methyltransferase inhibition | Q96KQ7 | G9a H3K9 monomethylation, AlphaScreen, 2 h | Potency, µM (doses to about 102 µM), inactives show at the highest dose activity, negative = inhibition, hits mostly inhibitors | 8.8% of 350,000 active | AID 504332; further: potency means the concentration at half of the fitted maximal effect; on the % scale 0 is the no-effect control and ±100 the full control effect; nearly all actives have a fitted effect of over 75% in size
#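 Enzyme 20 nM + cpd, 15 min RT; add b-H3K9 pep 500 nM / SAM 20 uM; 2 h RT; anti-H3K9me1 Ab 0.5 ug/mL + SA donor / anti-rabbit acceptor beads 20 ug/mL each, 10 min; AlphaScreen read.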
# HP1b binding inh = HP1-beta chromodomain-methylated histone interaction inhibition; AlphaScreen HP1-beta / biotin-H3K9me3 peptide binding; AID 540317; P83916; Potency, µM (titrated, usually from 114 µM), for inactives: at the highest dose activity change, negative = inhibition, usual class: inhibitors; 0.56% of 390,000 active; further: potency means the concentration at half of the fitted maximal effect; nearly all actives have a fitted effect of over 70% in size
#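 AlphaScreen: HP1-beta (50 nM) preformed 30 min with biotin-H3(1-18)K9me3 peptide (50 nM) in PBS pH 7.4, 0.01% Tween-20. Compound added for 30 min at RT, then streptavidin donor/nickel chelate acceptor beads (10 ug/mL) for 30 min.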
# * marks the source's active call; other numbers are inactive results; ? = inconclusive; nt = no result shown; [ ] = remark or other dose. Only some compounds are listed: those with a hit (about 12% of all), similar ones and a draw of the others. Unless noted, the call rests on the fitted dose curve; in most records, active means well fitted curve in the direction sought with a large enough effect; inconclusive means small, poorly fitted or top-dose-only effect, or another doubt; inactive means no such curve, though single readings can be large; an effect the other way counts as inactive or inconclusive.
SMILES,PLK1 PBD block,BAZ2B inh,PI5P4Ka inh,JMJD2A Tudor,G9a block,HP1b binding inh
N#CCCn1cc(CNCc2cccnc2)c(-c2ccccc2)n1,nt,nt,nt,8.9µM*,nt,?
COC(=O)C(CC(=O)c1ccc(Br)cc1)n1cccn1 (configuration not stated),-24%,1%,-3,-10%,40µM*,8%
CN1CCN(c2ccccc2NC(=O)c2ccc(N3CCCCC3)c([N+](=O)[O-])c2)CC1,-5%,40µM*,-6,50µM*,?,?
COc1ccc(CN(C(=O)/C=C/c2ccco2)C2CCS(=O)(=O)C2)cc1 (configuration not stated),-21%,50µM*,?,?,50µM*,3%
Cc1ccccc1C(C)NC(=O)COC(=O)Cn1cc(C(F)(F)F)ccc1=O (configuration not stated),-7%,-3%,0,-12%,2%[12.7 µM],24%
CNC(=O)c1c(NC(=O)CCS(=O)(=O)c2ccccc2)sc2c1CCN(C(=O)OC)C2,-9%,0%,6,-10%,50µM*,18%
S=c1[nH]ncc2ccccc12,-9%,7%,nt,50µM*,45µM*,25%
CCCNC(=O)CCSc1nc(-c2ccc3c(c2)OCO3)cc(C(F)(F)F)n1,nt,1%,nt,0%,-1%[59 µM],30%
C(=N\Nc1nc(N2CCCCC2)nc(N2CCCCC2)n1)/c1c[nH]c2ccccc12,-11%,40µM*,5,35µM*,?,6%
COc1ccc(C2=NOC(C(=O)NCc3ccccc3)C2)cc1 (configuration not stated),27µM*,15%,nt,?,nt,-16%
O=c1c2ccccc2c(/C=N/n2cnnc2)c(O)n1-c1ccccc1,-11%,?,nt,89µM*,-10%[12.7 µM],19%
Nc1ccccc1-c1nnc(-c2ccccc2N)n1N,-5%,?,0,-9%,-27%,40%
CCN1C(=O)C(NC(C)=O)c2cc(OC)ccc21 (configuration not stated),-1%,2%,-9,3%,50µM*,48%
CSc1ccccc1NC(=O)CSCc1nc2sc(C)c(C)c2c(=O)[nH]1,-29%,7%,-3,-15%,?,6%
O=C(O)COc1ccc(NC(=O)c2ccc3c(c2)C(=O)N(CC2CCCO2)C3=O)cc1 (configuration not stated),-3%,nt,1,nt,nt,nt
O=C(COc1ccccc1)Nc1ccc(S(=O)(=O)NCc2ccco2)cc1,-12%,?,?,50µM*,50µM*,-15%
O=C(O)c1cnn(-c2nc(-c3cccc(F)c3)cs2)c1C(F)(F)F,-23%,-38%,5,-17%[11.4 µM],50µM*,25%
CC1(C)CC(=O)c2cc(-c3nc(-c4ccc(F)cc4)cs3)c(=O)[nH]c2C1,nt,71µM*,nt,?,1.3µM*,34%
CCCN1CCN(C(=O)C2CCN(S(=O)(=O)c3ccc4c(c3)NC(=O)C(C)S4)CC2)CC1 (configuration not stated),1%,-24%,0,-1%,-5%,32%
CCc1cccc(C)c1NC(=S)NCC1CCN(c2ccc(OC)cc2)C1 (configuration not stated),?,28µM*,1,45µM*,10µM*,22µM*
NS(=O)(=O)c1ccc(NC(=O)c2c(F)cccc2Cl)cc1,0%,-3%,4,-3%,6%,36%
CCN(CC)c1ccc(N=C2C=CC(=O)C=C2NC(C)=O)cc1,-16%,nt,-28,10µM*,nt,25µM*
COc1ccc2c(CNCCc3cccs3)c(C(=O)O)n(Cc3ccccc3)c2c1,nt,-23%,nt,-6%,2%[59 µM],20%
COc1ccc(Cl)cc1N1C(=O)c2cccnc2C1=O,8%,?,5,-9%,-8%,54%
NS(=O)(=O)c1ccc(NC(=S)NC2CCCCC2)cc1,11µM*,-29%,-7,-14%,25µM*,-4%
SMILES,PLK1 PBD block,BAZ2B inh,PI5P4Ka inh,JMJD2A Tudor,G9a block,HP1b binding inh
CCOC(=O)NC(=O)COC(=O)c1ccc(Sc2ncn[nH]2)c([N+](=O)[O-])c1,-8%,79µM*,8,-31%,20µM*,1%
O=C(O)C1CCCCC1C(=O)NCc1ccc(Cl)c(Cl)c1 (configuration not stated),30µM*,-10%,-5,-30%,11%,-23%
Cc1ccc(NC(=O)CSc2nnc(C)n2C2CC2)cc1S(=O)(=O)N1CCOCC1,5%,7%,2,2%,16%[12.7 µM],40%
O=C(NC(Cc1ccccc1)C(=O)O)/C(=C/c1cccc([N+](=O)[O-])c1)NC(=O)c1cccc(Br)c1 (configuration not stated),-4%,-9%,-1,-9%,2%,13%
COc1ccc(-c2c[n+]3c4n2CCCCC4=C(c2ccc(Br)cc2)C3)cc1,-8%,40µM*,nt,56µM*,8.9µM*,-13%
Clc1ccc(CN2CCCCCC2)cc1,-7%,?,6,1.8µM*,13µM*,?
CCOC(=O)c1c(N)sn(-c2ccccc2C)c1=S,5.3µM*,?,?,56µM*,5.6µM*,-71%
O=C(NCc1n[nH]c(=S)n1-c1ccc(Br)cc1)c1ccc(S(=O)(=O)N2CCOCC2)cc1,-3%,-5%,-3,?,3.2µM*,28%
Cc1ccc(N2CCN(Cc3nnc(-c4ccccc4F)o3)CC2)c(C)c1,nt,-4%,nt,-2%,5%[59 µM],31%
COc1ccc(Cl)cc1NC(=O)CSc1nnc(C)n2c1cc1occc12,nt,-13%,nt,-1%,6%[59 µM],33%
CCn1c(N)c(C(=O)N2CCOCC2)sc1=S,15µM*,-9%,-19,-25%,10µM*,?
OCC1O[C@H]([S-])[C@H](O)[C@@H](O)[C@@H]1O.[Au+] (some centres not stated),nt,nt,nt,nt,0.21µM*,nt
CCOC(=O)c1cccc(NC(=O)CCc2nnc3ccc(N4CCCCC4)nn23)c1,-18%,0%,3,-3%,nt,41%
O=C(NCc1ccncc1)c1cc2ccccc2nc1Cl,-7%,-17%,-4,-12%,45µM*,16%
CCn1c(O)c(C=Nc2ccccc2)oc1=S,27µM*,8%,-15,-21%,28µM*,-19%
O=C(NCCN1CCOCC1)c1cc(Cl)ccc1Cl,-13%,-1%,-4,-15%,19%,27%
CCOC(=O)c1nn2c(C(F)(F)F)cc(-c3ccc(OC)cc3)nc2c1Br,-2%,?,1,-20%,nt,12%
C[C@@H]1CNC(=O)c2c(C(=O)Nc3ccc(CNC(=O)OC(C)(C)C)cc3)ncn21,-1%,nt,-10,nt,nt,nt
CC1(C)CC(=O)C(CC2=C(O)CC(C)(C)CC2=O)C(=O)C1,-11%,10%,-4,-31%,?,34%
